In PubChem BioAssay AID504690 (Sanford-Burnham Center for Chemical Genomics, 2011):
The whole screen tested about 350,000 compounds, of which about 2,700 (0.77%) were called active. Shown is part of a subset that was picked to be rich in actives. A number with no mark means an inactive call.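 How the source made its calls: active means inhibition reaching at least a set limit at 20 µM in the primary screen (cut at about 59% in these data); inactive means the rest.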

What follows are molecules tested on glucose-6-phosphate dehydrogenase-6-phosphogluconolactonase (Plasmodium falciparum 3D7) (assay: PfG6PD enzyme inhibitors, primary screen, biochemical, fluorescence intensity, uHTS (AID 504690;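 further: 0% = DMSO wells with substrate and 100% = DMSO wells lacking glucose-6-phosphate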)). Details: PfGluPho enzyme, NADPH resazurin-diaphorase fluorescence; at 20 µM; hits give high values.

Row | SMILES | inhibition
1 | COc1cc(OC)c(C(=O)Nc2ccccc2-c2ccccc2)cc1OC | 6.28%
2 | CC(C)(C)NS(=O)(=O)CC12CCC(CC1=O)C2(C)C (configuration not stated) | -13.3%
3 | Cc1cc(Nc2ccc(Br)cc2)nc2ccccc12 | 86.8% (active)
4 | COC(C[C@@H](O)C[C@@H](O)[C@H](C)OCc1ccccc1)OC | 10.8%
5 | CCOC(=O)C1=C(C)c2ccccc2OC1C(=O)OCC (configuration not stated) | 4.58%
6 | Cc1cccc(C(=O)Nc2nnc(S(=O)(=O)N3CCCCCC3)s2)c1 | 95.7% (active)
7 | Cn1cnnc1SCC(=O)Nc1ccc(N2CCOCC2)cc1 | 7.84%
8 | Cc1ccc(SC(C)C(=O)NCc2ccc(F)cc2)cc1 (configuration not stated) | 0.13%
9 | O=C(CSc1cccc2cccnc12)N/N=C/c1cccnc1 | 63.5% (active)
10 | CCc1ccc2oc(-c3ccc(N)cc3)nc2c1 | 16.4%
11 | CCCNc1c(N)c(=O)c1=O | -14.2%
12 | COc1cccc(C(=O)Nc2ccc3nc4n(c(=O)c3c2)CCCCC4)c1 | 20%
13 | CCOC(=O)C1CCN(Cc2c(C(=O)N3CCOCC3)nc3c(C)cccn23)CC1 | -12.6%
14 | O=C(/C=C/c1ccco1)Nc1ccc(Oc2ccccc2)cc1 | 62.8% (active)
15 | O=C(Nc1nnc(S(=O)(=O)N2CCOCC2)s1)c1cccc(Br)c1 | 103% (active)
16 | OCCN1CCN(C(=S)c2ccc(-c3ccccc3)cc2)CC1 | 66.4% (active)
17 | CCC(=C/c1sc2ccc3ccccc3c2[n+]1C)/C=C1\Sc2ccc3ccccc3c2N1C | 113% (active)
18 | O=c1c2c(nc3nc[nH]n13)CCC2 | 16.4%
19 | C[C@@H]1CN([C@@H](C)CO)S(=O)(=O)c2ccc(-c3ccc(C(=O)N(C)C)cc3)cc2O[C@@H]1CN(C)Cc1ccccc1C(=O)O | 1.43%

Row | SMILES | inhibition
20 | O=Cc1cn(-c2ccccc2)nc1-c1ccccn1 | -1.58%
21 | COc1ccc(OCc2n[nH]c(=S)n2N)cc1 | 71.3% (active)
22 | O=C(CN1CCN(c2cccc(Cl)c2)CC1)Nc1ccc(S(=O)(=O)N2CCOCC2)cc1 | 7.9%
23 | CCC1=NN(C(=O)Cc2ccc([N+](=O)[O-])cc2)C(O)(c2ccc(Br)cc2)C1 (configuration not stated) | -3.74%
24 | CN(Cc1nc(-c2cnccn2)no1)Cc1n[nH]c2c1CCCCC2 | -10.5%
25 | O=C(NCCN1CCCC(O)C1)c1cc(COc2c(F)cccc2F)on1 (configuration not stated) | -19.2%
26 | COc1cc(S(=O)(=O)N2CCOCC2)ccc1NC(=O)COc1ccc(N(C)S(=O)(=O)c2ccc(C)cc2)cc1 | 3.13%
27 | Cc1ccccc1OCC(=O)Nc1nnc(S(=O)(=O)N2CCCC2)s1 | -10.3%
28 | Cc1ccc(NC(=O)Cn2c(C)csc2=O)cc1 | 3.32%
29 | COc1ccc(Cc2n[nH]c(=S)n2NC(=O)Nc2ccc(C)cc2)cc1 | 15.8%
30 | CC(C)C(=O)Nc1ccc2c3c(cccc13)CC2 | -13.6%
31 | CC1=C/C(=N\OS(=O)(=O)c2ccccc2)C=CC1=O | 116% (active)
32 | CN(C)c1ccc(-c2nnc(-c3cccnc3)o2)cc1 | 3.13%
33 | COC(=O)c1ccc(OCC(=O)NC(C)(C)C)cc1 | 3.26%
34 | CN(Cc1ccccc1)S(=O)(=O)c1nnc(NC(=O)c2ccccc2F)s1 | 27.5%
35 | O=C(N/N=C/c1cccc(Br)c1)c1ccc(N2CCCC2=O)cc1 | 9.79%
36 | CCCCOP(=O)(c1ccc(N(C)C)cc1)C(O)c1cc(OC)ccc1OC (configuration not stated) | 10.8%
37 | Cc1cccc(N2CCC(NCc3c(C(=O)N4CCCCC4)nc4c(C)cccn34)CC2)c1 | -3.68%
38 | CC1(OC(=O)CCc2ccccc2)C(=O)C=C2C=C(c3ccc(C#N)cc3)N(CCc3ccccn3)C=C2C1=O (configuration not stated) | 44.1%

Row | SMILES | inhibition
39 | O=C(CCN1CCCCC1)N=Nc1c(O)[nH]c2ccccc12 | 6.66%
40 | COc1ccc(NC(=O)CCC(=O)Nc2nnc(C3CCCCC3)s2)cc1 | -7.47%
41 | CN(CC(=O)Nc1cccc2c1CCCC2)S(=O)(=O)c1ccc(Cl)cc1 | 6.22%
42 | COc1ccc(S(=O)(=O)NCc2cccnc2)cc1NC(=O)c1ccc(C)cc1 | -3.1%
43 | COc1cccc(-n2c(=S)sc3c(=O)n(-c4ccccc4C)c(SCC(=O)O)nc32)c1 | -2.42%
44 | COc1ccc(NC(=O)CN2C(=O)COc3ccc(S(=O)(=O)N4CCOCC4)cc32)c(OC)c1 | -0.58%
45 | O=C(N/N=C/c1ccccn1)C12CC3CC(CC(C3)C1)C2 | -7.42%
46 | Cc1cccc(C)c1NC(=O)CNC(=O)c1c(C)nn(-c2ccccc2)c1C | -4.32%
47 | CCOc1ccccc1/C=N/NC(=O)CNC(=O)COc1ccccc1 | 120% (active)
48 | Cc1cccc(C)c1NC(=O)c1ccc(CN2CCc3ccccc3C2)cc1 | 4.01%
49 | O=C(CNC(=O)c1cccs1)N/N=C/c1cccc(Br)c1 | -3.31%
50 | COc1ccccc1C(=O)Nc1ccccc1C(=O)Nc1ccccc1 | 8.55%
51 | C=CCCC(=O)N1C[C@H]2CON(C)[C@H]2C[C@H]1c1cccc(Nc2ccccc2)c1 | 21.3%
52 | Cc1ccc(S(=O)(=O)N2CCN(C(=O)CSc3cc(C)ccc3C)CC2)c(C)c1 | 13.7%
53 | O=C(NC12CC3CC(CC(C3)C1)C2)N1CCCC(CO)C1 (configuration not stated) | -9.02%
54 | O=C(NCc1cccnc1)c1ccc(CS(=O)(=O)c2ccc(Br)cc2)o1 | -4.96%
55 | O=C1NC(=Nc2ccc(Cl)cc2)SC1Cc1cccc(Cl)c1Cl (configuration not stated) | -30.1%
56 | O=C(CSc1nc(Nc2ccccc2)nc(N2CCOCC2)n1)Nc1cc(Cl)ccc1O | 21.3%
57 | CCSc1nnc(NC(=O)c2ccc(C)cc2)s1 | 92.9% (active)
